Laboratory results published in PubChem BioAssay (NCATS).
Results filed as inconclusive are left out. Active and inactive are the calls of the source. Calls follow the shape of the dose curve; as a rule, active = well fitted curve in the direction sought with a large enough effect; inconclusive = small, poorly fitted or top-dose-only effect, or another doubt; inactive = no such curve, though single readings can be large; an effect the other way counts as inactive or inconclusive.

How the values were obtained:
[1] = target: Rap guanine nucleotide exchange factor 3 (Homo sapiens) (UniProt O95398); assay: Confirmatory qHTS for agonist of cAMP-regulated guanine nucleotide exchange factor 3 (EPAC1) (AID 1645881);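 also: EPAC1 catalysed release of BODIPY-GDP from Rap1B seen as fluorescence loss; 100% = effect of cAMP agonist control; nearly all actives have a fitted effect of over 75% in size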
[2] = target: Rap guanine nucleotide exchange factor 4 (Homo sapiens) (UniProt Q8WZA2); assay: Confirmatory qHTS for agonist of cAMP-regulated guanine nucleotide exchange factor 4 (EPAC2) (AID 1645884);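 also: nucleotide exchange releases bodipy-GDP from Rap1 and this lowers its fluorescence; % is scaled to controls: 0 for no effect and ±100 for the full control effect; nearly all actives have a fitted effect of over 65% in size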
[3] = target: Rap guanine nucleotide exchange factor 4 (Homo sapiens) (UniProt Q8WZA2); assay: Confirmatory qHTS for antagonist of cAMP-regulated guanine nucleotide exchange factor 4 (EPAC2) (AID 1645885); also: nearly all actives have a fitted effect of over 25% in size; also: potency is read from the fitted curve at half-maximal effect; as to activity change, negative = inhibition: % is scaled to controls: 0 for no effect and ±100 for the full control effect
[4] = target: Rap guanine nucleotide exchange factor 3 (Homo sapiens) (UniProt O95398); assay: Counterscreen qHTS for antagonist of cAMP-regulated guanine nucleotide exchange factor 3 (EPAC1) (AID 1645888);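 also: fluorescence loss as bound BODIPY-GDP is released from Rap1B; % of control where 0% means no effect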
How it was run: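 Rap1B–BODIPY-GDP (250 nM) with 50 uM GDP; compounds pin-transferred to 9.74 nM–152 uM final (activator) or from 7.32 nM upwards (inhibitor). Fluorescence Ex/Em 480/540 nm read at 5 and 30 min, then after adding cAMP or buffer, at room temperature.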

Chain of Rap guanine nucleotide exchange factor 3 (Homo sapiens) (O95398 whole entry, looked up): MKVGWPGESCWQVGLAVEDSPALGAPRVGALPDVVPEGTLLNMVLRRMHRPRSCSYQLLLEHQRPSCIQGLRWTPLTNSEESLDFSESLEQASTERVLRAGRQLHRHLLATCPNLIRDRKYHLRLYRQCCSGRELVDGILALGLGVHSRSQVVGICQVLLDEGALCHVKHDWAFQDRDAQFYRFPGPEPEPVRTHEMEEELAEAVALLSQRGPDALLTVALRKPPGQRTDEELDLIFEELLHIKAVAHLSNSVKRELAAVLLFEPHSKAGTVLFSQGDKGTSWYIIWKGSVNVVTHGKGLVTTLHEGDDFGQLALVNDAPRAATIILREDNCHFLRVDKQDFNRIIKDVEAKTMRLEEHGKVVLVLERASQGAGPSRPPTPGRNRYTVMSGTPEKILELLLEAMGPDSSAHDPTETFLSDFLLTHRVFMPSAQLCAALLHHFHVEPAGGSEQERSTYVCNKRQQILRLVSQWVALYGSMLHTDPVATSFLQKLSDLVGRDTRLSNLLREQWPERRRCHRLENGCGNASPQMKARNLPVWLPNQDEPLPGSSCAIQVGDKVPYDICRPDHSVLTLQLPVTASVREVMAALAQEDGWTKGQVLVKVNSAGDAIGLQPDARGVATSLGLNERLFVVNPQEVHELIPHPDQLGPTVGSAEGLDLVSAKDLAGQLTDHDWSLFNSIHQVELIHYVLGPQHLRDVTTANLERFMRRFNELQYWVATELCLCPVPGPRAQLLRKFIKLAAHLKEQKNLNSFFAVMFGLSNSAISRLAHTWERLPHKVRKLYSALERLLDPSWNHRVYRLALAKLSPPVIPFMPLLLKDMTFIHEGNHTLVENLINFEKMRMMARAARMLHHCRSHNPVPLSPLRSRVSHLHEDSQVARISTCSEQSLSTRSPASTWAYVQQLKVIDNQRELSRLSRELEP
Chain of Rap guanine nucleotide exchange factor 4 (Homo sapiens) (Q8WZA2 whole entry, looked up): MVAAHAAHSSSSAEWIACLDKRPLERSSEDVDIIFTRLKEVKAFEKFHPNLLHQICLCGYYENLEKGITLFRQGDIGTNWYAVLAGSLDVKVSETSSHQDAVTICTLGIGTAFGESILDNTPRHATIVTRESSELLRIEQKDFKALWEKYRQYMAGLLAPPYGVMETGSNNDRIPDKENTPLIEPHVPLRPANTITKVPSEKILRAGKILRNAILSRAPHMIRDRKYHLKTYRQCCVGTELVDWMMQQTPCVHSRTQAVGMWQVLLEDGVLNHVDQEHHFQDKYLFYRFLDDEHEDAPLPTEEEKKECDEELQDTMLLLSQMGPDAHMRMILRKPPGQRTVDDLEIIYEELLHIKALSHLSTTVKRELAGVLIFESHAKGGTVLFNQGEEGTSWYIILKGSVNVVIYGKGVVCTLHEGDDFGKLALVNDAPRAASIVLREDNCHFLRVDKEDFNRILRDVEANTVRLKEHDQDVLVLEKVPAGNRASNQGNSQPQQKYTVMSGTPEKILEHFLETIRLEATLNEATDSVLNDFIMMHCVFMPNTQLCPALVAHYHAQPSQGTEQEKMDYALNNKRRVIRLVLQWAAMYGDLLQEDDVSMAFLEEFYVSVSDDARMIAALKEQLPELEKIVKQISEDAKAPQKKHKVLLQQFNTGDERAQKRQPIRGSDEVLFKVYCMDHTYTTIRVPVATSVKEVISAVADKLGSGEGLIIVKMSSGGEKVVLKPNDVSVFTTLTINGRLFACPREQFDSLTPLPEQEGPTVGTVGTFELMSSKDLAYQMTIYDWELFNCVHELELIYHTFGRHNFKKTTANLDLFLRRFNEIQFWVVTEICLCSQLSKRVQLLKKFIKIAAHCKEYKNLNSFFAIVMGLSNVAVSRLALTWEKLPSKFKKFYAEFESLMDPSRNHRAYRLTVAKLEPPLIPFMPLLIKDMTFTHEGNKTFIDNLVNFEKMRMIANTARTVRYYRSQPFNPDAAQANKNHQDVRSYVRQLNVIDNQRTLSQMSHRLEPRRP

CCCCc1ccc(NS(=O)(=O)c2cc3c4c(c2)CC(=O)N4CCC3)cc1
inactive: Potency [1] | Potency [2] | Potency [3] | Potency [4]

CCCOc1ccc(/C=C2/C(=O)ON=C2C)cc1Cl
inactive: Potency [1] | Potency [2] | Potency [3] | Potency [4]

COc1ccc2oc(=O)c(-c3nnc(NCc4ccco4)s3)cc2c1
inactive: Potency [1] | activation [2] 7.34% [at 17.1 µM, percent relative to cAMP agonist control] | Potency [3] | activity change, negative = inhibition [4] 15.5% [at 30.8 µM]

CC1=C(C(=O)Nc2ccccc2)C(c2ccc(Cl)cc2)n2c(s/c(=C/c3cccc(OCC(=O)O)c3)c2=O)=N1 (stereo not given)
inactive: Potency [1] | activation [2] 3.83% [at 17.1 µM, percent relative to cAMP agonist control] | Potency [3] | activity change, negative = inhibition [4] -3.62% [at 30.8 µM]

COc1ccc(NC(=O)c2ccco2)cc1NC(=O)C(C)Oc1ccc(Cl)cc1Cl (stereo not given)
inactive: Potency [1] | Potency [2] | Potency [3] | Potency [4]

COc1ccc(/C=N/NC(=O)c2[nH]c3ccc(Br)cc3c2-c2ccccc2)c(C(=O)O)c1OC
inactive: Potency [1] | activation [2] 2.8% [at 17.1 µM, percent relative to cAMP agonist control] | Potency [3] | activity change, negative = inhibition [4] 0.744% [at 30.8 µM]

COc1ccc(Cl)cc1NC(=O)CN(C)C(=O)c1cc(-c2ccncc2)nc2ccccc12
inactive: Potency [1] | Potency [2] | Potency [3] | Potency [4]

O=C1c2cccc3cc([N+](=O)[O-])cc(c23)C(=O)N1/N=C/c1ccc(O)cc1O
inactive: Potency [1] | Potency [2] | Potency [3] | Potency [4]

COCCCNC(=O)C[C@@H]1C[C@@]2(C(=O)OC)CCCCC=C2N(Cc2cccc3ccccc23)C1=O
inactive: Potency [1] | activation [2] 3.32% [at 17.1 µM, percent relative to cAMP agonist control] | Potency [3] | activity change, negative = inhibition [4] -43.8% [at 30.8 µM]

CC(NS(=O)(=O)OCC(Cl)(Cl)Cl)c1ccc(Br)cc1 (stereo not given)
inactive: Potency [1] | Potency [2] | Potency [3] | Potency [4]

Cc1ccc(C(C)C)c(OCC(=O)NCC2(N3CCOCC3)CCCCC2)c1
inactive: Potency [1] | Potency [2] | Potency [3] | Potency [4]

O=C(NNC(=O)c1ccccc1F)c1cccc(-n2cccc2)c1
inactive: Potency [1] | Potency [2] | Potency [3] | Potency [4]

Cc1ccc(C(=O)c2cn(Cc3cccc(F)c3)c3nc(C)ccc3c2=O)cc1
inactive: Potency [1] | Potency [2] | Potency [3] | Potency [4]

Cc1ccc(-n2c(CCC(=O)O)ccc2-c2cccs2)cc1Cl
inactive: Potency [1] | Potency [2] | outcome [3] inactive [at 12.7 µM] | Potency [4]

CCOC(=O)c1ccc(NC(=O)c2c(NCc3cccs3)sc3c2CCCCC3)cc1
inactive: Potency [1] | Potency [2] | outcome [3] inactive [at 12.7 µM] | Potency [4]

C[C@H]1CN([C@@H](C)CO)S(=O)(=O)c2ccc(Br)cc2O[C@@H]1CN(C)Cc1cccc(F)c1
inactive: Potency [1] | activation [2] 15% [at 17.1 µM, percent relative to cAMP agonist control] | Potency [3] | activity change, negative = inhibition [4] -8.18% [at 30.8 µM]

CCCCOc1c(Br)cc(/C=N/O)cc1OCC
inactive: Potency [1] | activation [2] 6.54% [at 17.1 µM, percent relative to cAMP agonist control] | Potency [3] | activity change, negative = inhibition [4] -12% [at 30.8 µM]

O=c1c2ccccc2nc(N/N=C/c2c(O)ccc3ccccc23)n1O
inactive: Potency [1] | Potency [2] | Potency [3] | Potency [4]

O=C(Nc1cccc(S(=O)(=O)NC2=NCCCCC2)c1)c1cc(-c2ccc(Cl)cc2)nc2ccccc12
inactive: Potency [1] | Potency [2] | Potency [3] | Potency [4]

C[C@H](CO)N1C[C@H](C)[C@H](CN(C)Cc2cccc(O)c2)OCc2ccccc2-c2c(n(C)c3ccccc23)C1=O
inactive: Potency [1] | activation [2] 8.26% [at 17.1 µM, percent relative to cAMP agonist control] | Potency [3] | activity change, negative = inhibition [4] -3.58% [at 30.8 µM]

COC(=O)[C@]12CCCCC=C1N(CCC1=CCCCC1)C(=O)[C@H](CC(=O)NCc1cccc(C(F)(F)F)c1)C2
inactive: Potency [1] | activation [2] 0% [at 17.1 µM, percent relative to cAMP agonist control] | Potency [3] | activity change, negative = inhibition [4] -9.47% [at 30.8 µM]

O=C(NCCc1ccccc1)c1ccc(Cn2c(SCc3cccc(F)c3)nc3cccnc32)cc1
inactive: Potency [1] | Potency [2] | Potency [3] | Potency [4]

CCOc1cccc(CNc2ccc(O)cc2)c1OCc1ccc(Cl)cc1Cl
inactive: Potency [1] | Potency [2] | Potency [3] | Potency [4]

CN(C)S(=O)(=O)c1ccc(N2CCCC2)c(C(=O)NCC2COc3ccccc3O2)c1 (stereo not given)
inactive: Potency [1] | Potency [2] | Potency [4]
active: Potency [3] 30.1 µM

O=C(Nc1nc(-c2ccco2)c(-c2ccco2)s1)c1ccco1
inactive: Potency [1] | activation [2] 2.72% [at 17.1 µM, percent relative to cAMP agonist control] | Potency [3] | activity change, negative = inhibition [4] 0.168% [at 30.8 µM]
